Residue numbers refer to the chain shown, from its start. In all, about 24,000 sequences were measured (“enrichment r”: median about 0.99, highest 2% from about 3.7 on). Many of the other results were omitted from the sample, so the highest values are more common in it than they were.
B1: 12280944_12281064_4437_CDS_ENSMUSG00000032625_ENSMUST00000046121|mouse|control|control (ssRNA)
RNA: GGGAGUUCUACAGUCCGACGAUCGGGCUGGGUGCAGGUUUCCUCCAAAACUAUUUGUUUAUUACCAUCUAUGAUGAGCUCUGUGUUAGCACAGAACUCUUCGUCCACCACUUUGCUGAAAUCCUCAGCUGAGCCAUCACUCACCAACAGAGGAUUGAGCAUCA
B2: chr15:79189586:79189587:+_ENSG00000185787_ENST00000426013|hu_hu|FALSE|FALSE (ssRNA)
RNA: GGGAGUUCUACAGUCCGACGAUCUGAAAACACUGGCAGCAAUUUUGAAAUGAAAAAAAAAAAGAAAGAAGAAAAAAGGAGCUAUUACCCCCUUUUAUUUUUUCUCUGUUUAAAAUCAAACAGAAAACAAACAUCAAUUGUUAUCAACAGAGGAUUGAGCAUCA
B3: chr15:79189586:79189587:+_ENSG00000185787_ENST00000426013|hu_hu|motif|central (ssRNA)
RNA: B2 RNA with U82G, A83G
B4: chr7:75956504:75956505:-_ENSG00000170027_ENST00000307630|hu_mus|motif|central (ssRNA)
RNA: GGGAGUUCUACAGUCCGACGAUCAUAGAACUGCAUGUCACUAUAGCAACAUCCAAAACAGAUCAAUCUGUUACAAUCACGGUUUGGUAAAGCAAACUUUACCCCUGAAAGGAAAAAAUUAAAUUAAAAAAAAGAAGUUUAAAACAACAGAGGAUUGAGCAUCA
B5: 65006457_65008074_834_CDS_ENSMUSG00000029920_ENSMUST00000031984|mouse|control|control (ssRNA)
RNA: GGGAGUUCUACAGUCCGACGAUCUGUUGAUUCAAUCAACUUUAGAAGAUCACUGUCACUUCUUUGUGGAAACAGUUCCUUCAAUGUCUGAAGCUUAGCAUCUUUAAGAUCUUCCAAUUCUGAAAGGUCUUCCAGUUCUGAACUCAACAGAGGAUUGAGCAUCA
B6: chr9:37780659:37780660:-_ENSG00000107371_ENST00000396521|hu_hu|FALSE|FALSE (ssRNA)
RNA: GGGAGUUCUACAGUCCGACGAUCGGUUCACCUGAAAAAACCCAUAGUUUUUUGCCUCAACUGACCUGUAAAAAAGUCCACCUAUAUCAACUUUCUGCCAAUCUGGAGAAGAUCUGUUUUCUUUGAUCUGACGUCAUGUGUUCACAACAGAGGAUUGAGCAUCA
B7: chr7:75956504:75956505:-_ENSG00000170027_ENST00000307630|hu_mus|FALSE|FALSE (ssRNA)
RNA: B4 RNA with G80U, G81A
B8: 54532588_54532708_162_CDS_ENSMUSG00000073678_ENSMUST00000097739|mouse|control|control (ssRNA)
RNA: GGGAGUUCUACAGUCCGACGAUCGAAUUUAAAUGUAUCCUUUUUUUUUUCCCCUAAAAAAGGGAUGUAAAAAAUCCAAUAUGAAACAGAAAAAGUACACAUGAAAUACAAAAUACACUGUCUGUUUGGCUCUGGAGCAGUUAGCAACAGAGGAUUGAGCAUCA
B9: chr1:225611761:225611762:-_ENSG00000143815_ENST00000272163|hu_mus|hu_hu_hu_mus_True|8_98 (ssRNA)
RNA: GGGAGUUCUACAGUCCGACGAUCCCAGGCCAUCGGCCUCUUACCACUUCACCCUCAACAAACUUCCUACUUGGCAUUUUCUAAAAUUAGUCUGGCCGCGCUCCGGCGGGAACUCCAGCCACUCCAGGGAGAAUAGUAGCAGCCCAACAGAGGAUUGAGCAUCA
B10: 35472726_35489589_359_3pUTR_ENSMUSG00000029840_ENSMUST00000031866|mouse|control|control (ssRNA)
RNA: GGGAGUUCUACAGUCCGACGAUCCUGUCCACAAUCUGCAGCAUAAUGAAGAGGCUUCCUUCCACCCUCUAGUGUCCGGUUGACAUCUUCUCCCUUAGCCACAUAGUCCUUCACCUCAUCCAAGUCUCCGUUUUUCAGGGCCCACAACAGAGGAUUGAGCAUCA
B11: chr17:47010600:47010601:-_ENSG00000159210_ENST00000290330|hu_hu|FALSE|FALSE (ssRNA)
RNA: GGGAGUUCUACAGUCCGACGAUCACUGACAGUCACGUAGCCAUUCUCUGCCAGCUGCAGCACCACGGUGUGAUCCAUAUUGAGCUCAGCUGGAACAGACUGAAUGAGGUAAGUGCCGCCCACAGGGAUGAUGCCGAAGCCAGUCAACAGAGGAUUGAGCAUCA
B12: chr2:217001844:217001845:+_ENSG00000079246_ENST00000392132|hu_hu|FALSE|FALSE (ssRNA)
RNA: GGGAGUUCUACAGUCCGACGAUCGCCGACUUGAGGAUUAGCUCUUUUGUCAUAAGCAUAUCGAACUAUGGCCACCAUGUCUAAGUCAUCCAAAGCAUGAAUCAGGGAGGAAAGUGCAACUGCAGCUGCCUCAUCAUCUCUUGCCAACAGAGGAUUGAGCAUCA
B13: chr21:40768814:40768815:+_ENSG00000182093_ENST00000333781|hu_mus|motif|central (ssRNA)
RNA: GGGAGUUCUACAGUCCGACGAUCCUGGCCUUCCCCUCAGCUGAAAGGGUGGAGAACGAUAGCCACAACUUUGUUACAGACGGAAAUCCAACAGGUGAUUCCAAUUCCACCUGCUACUCGAGUAGGAAAGGCUACCAGGCGGUCCAACAGAGGAUUGAGCAUCA
B14: 96412582_96412966_892_CDS_ENSG00000111144_ENST00000228740|human|control|control (ssRNA)
RNA: GGGAGUUCUACAGUCCGACGAUCGCCACCAUAAGGGAAGGAUGGUGGCAGGACCAAUAGGUCAUACUGUCCCCAUACAUACGGUCCUCCCAGAUCUUCUGCUAUUUUAAGCAUAGAUUCAGUCUCAGAAAACUCAUAAGCAGACAACAGAGGAUUGAGCAUCA
B15: 32585910_32588873_1288_CDS_ENSMUSG00000024381_ENSMUST00000025239|mouse|control|control (ssRNA)
RNA: GGGAGUUCUACAGUCCGACGAUCUGAGAAAGGCCCAGGGGCCUCAAACUGGGAGGGGGUGGUCACGCUGAUCUCAGGGACAAAUGCGUCAUCAAAAAGGCUGAGAAUCUGCUCCUGCUUCAUCUCCUUGGAUGGGGUGUGUUUCAACAGAGGAUUGAGCAUCA
B16: chrX:117107323:117107324:-_ENSG00000003096_ENST00000371878|hu_mus|motif|central (ssRNA)
RNA: GGGAGUUCUACAGUCCGACGAUCUUUGAGCUGCAACAGUACAAAUGGGAUAUAAACCUCAGCAUAGCCUUAGGCCACAGCGGAUAGAGAUCAGUGACUAAAUUCAGCAGCCCGCUUUCCUCCUGUGAAAGCUCUGGCCACACACAACAGAGGAUUGAGCAUCA
B17: chr16:18799448:18799449:-_ENSG00000134419_ENST00000563390|perfect_dup|FALSE|FALSE (ssRNA)
RNA: GGGAGUUCUACAGUCCGACGAUCCCUUCCUGUGAGGUUCACAACAAUCUUCCCAGCUCUGUGAUCAUCAAUGAUCUCAAAUUCACCAAUGUAUCCGUGCUUCAUCAUCACGGUUAAGAACCGAACGAUGACUUUAGAACAUGGCAACAGAGGAUUGAGCAUCA
B18: 99623494_99624154_931_CDS_ENSMUSG00000067567_ENSMUST00000087916|mouse|control|control (ssRNA)
RNA: GGGAGUUCUACAGUCCGACGAUCCUGAAUGGGCACAUUGACACUGUAGUACCGUCCUUUCCCCAGGCCAACAUCAGACAUGUCACCUGUUCCUGGGAAAAAUCCUGGGGAGAACUUGUGCAGGGACACAGUCAUAACCUUCGACAACAGAGGAUUGAGCAUCA
B19: 37607701_37614754_715_CDS_ENSG00000102710_ENST00000475892|human|control|control (ssRNA)
RNA: GGGAGUUCUACAGUCCGACGAUCGCUCUCAAGCAAAAGUUUGUCUUCCUGGGUCCAUUUGUGGUUAUCACUUGUUAUUGAAUGUACAUCACAAAUUAAAGUCUGCAUUGUUGGACGUAAGAGAAUGUGCCGACUUUGGUAACCCAACAGAGGAUUGAGCAUCA
B20: chr2:183789671:183789672:-_ENSG00000061676_ENST00000360982|hu_hu|FALSE|FALSE (ssRNA)
RNA: GGGAGUUCUACAGUCCGACGAUCUGGCAGGUACACUUGAAUUUCAAAAAUUUAAAACAUAUAUAAAAAGUGGUUAGGGACUAACAUUUGUAUCAACAGUUGAUAAAUGUCUAAGAUUGUUUAUUAUACAGCAGGGUACAAUGGCAACAGAGGAUUGAGCAUCA
B21: chr9:14812383:14812384:-_ENSMUSG00000031934_ENSMUST00000164273|mus_mus|mus_mus_mus_hu_True|68_88 (ssRNA)
RNA: GGGAGUUCUACAGUCCGACGAUCAUAGCCCAGGUAGAUACACGCUAACAGUAUAACGAUGAGUGUCACCAGCCGGCAGCUAAUGUACUUGAUGAUUAAAUUAUUAGAAUUUUUCUUUGUCUUCAAGUACUGCUCCACAAUUGGCAACAGAGGAUUGAGCAUCA
B22: chr1:172123744:172123745:-_ENSMUSG00000026667_ENSMUST00000150821|mus_hu|motif|central (ssRNA)
RNA: GGGAGUUCUACAGUCCGACGAUCAAACGCAUUGUUCACACUUUUUAGGAAUAUAGGAAAGUGGAAAAUAAAAGUUCUUUGCGGUUCAGCAGGAAAGAGUUUAAAAGACUUGAAUGGAAAUCAGAAAUUUAGGGAUUUGAGAAACAACAGAGGAUUGAGCAUCA
B23: chr2:183789671:183789672:-_ENSG00000061676_ENST00000360982|hu_hu|motif|central (ssRNA)
RNA: B20 RNA with U81G, A82G

Target: T1, UNK ZnF1-3 (human, UniProt Q9C0B0 31-174)
T1 sequence: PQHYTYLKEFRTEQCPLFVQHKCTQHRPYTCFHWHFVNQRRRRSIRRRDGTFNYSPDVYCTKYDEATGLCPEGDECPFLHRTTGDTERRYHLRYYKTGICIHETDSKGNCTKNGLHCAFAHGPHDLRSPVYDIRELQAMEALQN
Test: nsRBNS (natural sequence RNA bind-n-seq); RBNS binding buffer (assumed for nsRBNS): 25 mM Tris pH 7.5, 150 mM KCl, 3 mM MgCl2, 0.01% Triton X-100, 500 ug/ml BSA, 20 U/ml SUPERase-In, 4 C; UNK is unkempt and MSI1 is Musashi-1; names of the RNAs are library labels; protein concentration not given here; high values mean tight binding

| Binder | binding signal [enrichment R] |
| --- | --- |
| B1 | 0.732 |
| B2 | 3.39 |
| B3 | 3.68 |
| B4 | 6.25 |
| B5 | 0.355 |
| B6 | 0.913 |
| B7 | 9.16 |
| B8 | 1.05 |
| B9 | 1.11 |
| B10 | 0.866 |
| B11 | 0.843 |
| B12 | 1.53 |
| B13 | 1.05 |
| B14 | 0.524 |
| B15 | 1.65 |
| B16 | 1.34 |
| B17 | 0.793 |
| B18 | 0.68 |
| B19 | 0.803 |
| B20 | 4.06 |
| B21 | 1.31 |
| B22 | 3.57 |
| B23 | 6.64 |

Reference: paper PMC12136788
